An excerpt weighted towards active compounds, which were near 6.2% of everything screened.
HCMV inh: blocks human cytomegalovirus replication | HFF cells, HCMV-luciferase reporter, 72 h; active compounds read low | activity change, negative = inhibition, % at 57.5 µM | 4.5% of 410,000 active | AID 1259415; in the data active = activity change below about -60%; inconclusive = no clear call, values can overlap the other calls; inactive = above about -39%
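HFF cells seeded 16 h at 37C, treated with compounds, infected with luciferase-reporter HCMV at MOI 1 PFU/cell; luciferase read at 72 h post infection, normalized to buffer-only and Salinomycin controls.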
FMDV inh: antivirals against foot and mouth disease virus; FMDV antiviral cell-based qHTS; Potency, µM (highest dose often 57.9 µM), for inactives: at the highest dose activity change, negative = inhibition, hits mostly inhibitors; AID 1159524; 1.2% of 410,000 active; calls by dose curve; tested in HEK293T cells; note: read-out not given here; potency is the fitted concentration of half-maximal effect; nearly all actives have a fitted effect of over 45% in size
MARV entry inh: inhibitors of Marburg virus binding or cell entry. Marburg virus pseudotyped entry inhibition, cell reporter. Potency, µM (top dose mostly 37.8 µM), without a hit: at the highest dose activity change, negative = inhibition, hits mostly inhibitors. 1.8% of 300,000 active. AID 540276; calls by dose curve; tested in HEK293 cells; note: potency is the fitted concentration of half-maximal effect
LASV entry inh: blocks Lassa virus binding to or entry into cells; Lassa virus pseudotype entry inhibition, cell reporter; Potency, µM (titrated, usually from 37.9 µM), for inactives: at the highest dose activity change, negative = inhibition, actives largely listed as inhibitors; 1.2% of 300,000 active; AID 540256; calls by dose curve; tested in HEK293 cells; note: potency is the fitted concentration of half-maximal effect; nearly all actives have a fitted effect of over 50% in size
The depositor's hits bear a star; ? = inconclusive; · = no result shown; [ ] = another dose, or the depositor's remark. % is set by controls: 0 for no effect and ±100 for the full control effect.

SMILES | HCMV inh | FMDV inh | MARV entry inh | LASV entry inh
Cc1c(-c2cccc(NC(=O)Nc3ccc(Cl)cc3)c2)nc2ncccn12 | -86* | -19% | · | -22%[46.1 µM]
COc1ccc(/C=N\NC(=O)COc2ccc(C(C)(C)C)cc2)cc1Cn1nc(C)cc1C | -10 | ? | ? | 2.2µM*
O=C(CSc1nc2ccsc2c(=O)n1Cc1ccccc1F)NCc1ccccc1Cl | -91* | -13% | · | -2%[46.1 µM]
COc1ccc2oc(=O)c(-c3csc(-c4ccc(Br)cc4)n3)cc2c1 | 24 | -6% | · | 14%[46.1 µM]
COc1ccccc1CNS(=O)(=O)c1ccc(N2CCCC2)cc1Br | -38 | 5% | · | ·
O=C(NCc1ccccc1Cl)C(=O)NCC(c1cccs1)S(=O)(=O)c1cccs1 (stereo unspecified) | -62* | -19% | · | ?
CCOC(=O)/C=c1\s/c(=C\c2ccccc2C)c(=O)n1CC(=O)NCc1ccc2c(c1)OCO2 | 3 | 19% | -27% | -20%
CC(Nc1ccccc1)c1ccncc1 (stereo unspecified) | 6 | 8% | 5%[46.1 µM] | -3%[46.1 µM]
O=C(c1c[nH]c(C(=O)C(Cl)(Cl)Cl)c1)c1ccc(F)cc1F | ? | -11% | · | ·
C=C(C)C(=O)Nc1cccc(C2=NOC3(C2)C[C@@H](C(N)=O)N(C(=O)/C(C)=C/C)C3)c1 (stereo partly specified) | -32 | 5% | · | ·
Cc1ccc(Nc2nnc(SCC(=O)Nc3cccc(S(=O)(=O)NC4=NCCCCC4)c3)s2)c(C)c1 | -13 | 32µM* | ? | ?
COc1ccc(/C=N/NC(=O)c2ccc(NC(=O)c3ccccc3Br)cc2)cc1 | -91* | -9% | -26% | 18µM*
C=CC[C@@H](CC(=O)N(CCO)Cc1ccccc1)C(=O)N[C@H](COC(=O)[C@@H](CC=C)Cc1ccc(F)cc1)Cc1ccccc1 | 6 | ? | · | ·
C/C(=C\c1ccccc1)C(=O)n1nnc2ccccc21 | -8 | -17% | 9% | ?
Cc1cc(C)c(NC(=O)Cn2c(=O)oc3cc(S(=O)(=O)N4CCCCCC4)ccc32)c(C)c1 | -70* | -19% | -17%[46.1 µM] | -5%[46.1 µM]
Clc1ccc(OCCn2c(-c3ccco3)nc3ccccc32)cc1 | -75* | -29% | -16% | 8%
COC(=O)NC(NC(=S)Nc1ccccc1OC)C(Cl)(Cl)Cl (stereo unspecified) | 13 | -1% | 8% | -4%
COc1ccc(-c2csc(N(CCCN(C)C)C(=O)c3ccc(Br)cc3)n2)cc1 | -62* | -14% | ? | ?
O=C(CN1CCOCC1)Nc1nc(-c2ccccc2)cs1 | 2 | -7% | -22%[46.1 µM] | ?
CCCC(=O)N(C1CC(C)C(C#N)(C#N)C1(C#N)C#N)N(C)C (stereo unspecified) | -90* | 16µM* | ? | ?
CC(C)NC(=O)CCn1c(SCc2c(F)cccc2Cl)nc2c(sc3ccccc32)c1=O | -12 | -4% | -18%[46.1 µM] | 26%[46.1 µM]
CCOc1ccc(S(=O)(=O)/N=C(/Nc2ccc(S(N)(=O)=O)cc2)c2ccccc2)cc1 | -103* | 20% | · | ·
CCOc1ccc(C2c3cc(OC)c(OC)cc3CC(=O)N2c2ccc(OC)cc2)cc1 (stereo unspecified) | 14 | -22% | ? | ?
CCOc1ccc(C(=O)N2CCCC2C(=O)O)cc1 (stereo unspecified) | 23 | -23% | 10% | -1%
Cc1nc(N)sc1C(=O)N/N=C/c1c[nH]c2ccccc12 | 62 | · | 2.9µM* | 10%
SMILES | HCMV inh | FMDV inh | MARV entry inh | LASV entry inh
COc1ccccc1NC(=S)NNC(=O)c1cc(C)nn1C | -103* | -1% | ? | 2%
O=C(NCC(c1ccc2c(c1)OCO2)N1CCOCC1)C(=O)Nc1cccc(Cl)c1 (stereo unspecified) | 10 | -25% | · | 18%[46.1 µM]
CC(C)(C)OC(=O)N1CCC(c2c(C(=O)N3CCCCC3)cnn2-c2ccc(F)cc2F)CC1 | 0 | -12% | · | ?
COc1ccccc1NS(=O)(=O)c1cc(NC(=O)c2cccs2)ccc1N1CCCCC1 | -37 | 75% | 5.8µM* | ?
O=[N+]([O-])c1ccccc1CNc1ccc(NCc2ccccc2[N+](=O)[O-])cc1 | -74* | · | · | ·
CC1CCN(c2ccc(-c3cccc(NS(=O)(=O)c4ccc(F)cc4F)c3)nn2)CC1 | -100* | -7% | · | 9%[46.1 µM]
CCCCNC(=S)NNC(=O)c1c(Cl)c(C)nn1C | ? | -19% | -1% | 2%
OC[C@@H]1O[C@@H](n2cnc3c(NC4CCCC4)ncnc32)[C@H](O)[C@H]1O | · | -19% | 20% | ·
